Results filed as inconclusive are left out. Active and inactive are the calls of the source. How the source made its calls, unless noted: active means hit-call score of the fitted dose curve at least 0.9, where 1 is the maximum; inactive means score below 0.9.
Columns and labels:
[1] = CCTE_Mundy_HCI_Cortical_Synap_Neur_Matur_NeuriteSpotCountPerNeuron: CCTE's Synaptogenesis and Neurite Maturation Assay in rat cortical cells for Neurite Spot Count per Neuron Count, Mundy Lab (AID 2284215)
How it was run: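 Rat cortical primary cultures; AraC DIV 5 to arrest glia; dosing + media change DIV 7; fixed DIV 12. Anti-MAP2/anti-synaptophysin, Hoechst nuclei; HCI puncta count per neuron, positive fitting direction vs DMSO.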

[2] = CCTE_Mundy_HCI_Cortical_Synap_Neur_Matur_SynapseCount: CCTE's Synaptogenesis and Neurite Maturation Assay in rat cortical cells for Synapse Count, Mundy Lab (AID 2284218)
How it was run: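 Cells were plated, allowed 2 hr to attach, treated with AraC at DIV 5, then exposed to chemicals from DIV 7 until DIV 12. After fixation and MAP2/synaptophysin immunolabelling, synapses per neuron were quantified by automated imaging against DMSO.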

[3] = CCTE_Mundy_HCI_Cortical_Synap_Neur_Matur_CellBodySpotCount: CCTE's Synaptogenesis and Neurite Maturation Assay in rat cortical cells for Cell Body Spot Count, Mundy Lab (AID 2284223)
How it was run: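 Rat cortical neurons; AraC @ DIV 5; dose + media change DIV 7; fix DIV 12; anti-MAP2/anti-synaptophysin IF, Hoechst; HCI count of soma synaptophysin puncta/neuron; DMSO = negative control.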

[4] = CCTE_Mundy_HCI_hNP1_Pro_ResponderAvgInten: CCTE's Proliferation Assay in human neuroprogenitor cells, Mundy Lab (AID 2284224; active means hit-call score of the fitted dose curve at least 0.9, where 1 is the maximum;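 further: human neural progenitor cells hNP1 derived from WA09 embryonic stem cells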)
How it was run: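 Human neuroprogenitors (hNP1, WA09 lineage) receive test chemical after 40 to 44 hours of attachment. A four-hour BrdU pulse begins twenty hours later, followed by fixation and high content imaging; signal is referenced to DMSO controls.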

[5] = UKN2_HCS_IMR90_cell_viability: Viability Assessment in the University of Konstanz (UKN) Leist Lab Neural Crest Cell Migration Assay in human induced IMR90 Pluripotent Stem Cells (UKN2) (AID 2284233);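 further: viability of neural crest cells differentiated from IMR90 iPSC measured by calcein-AM fluorescence imaging; cells exposed to compound for 24 h after a 24 h migration phase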
How it was run: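 cMINC format, iPSC-derived neural crest (IMR90); 24 h migration (EGF/FGF, N2-S), then 24 h toxicant. Calcein-AM/H-33342 stain 30 min; fluorescence intensity by HCS; DMSO-normalised, bidirectional fitting.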

[6] = CCTE_Mundy_HCI_Cortical_NOG_NeuronCount: CCTE's Neurite Outgrowth Assay in rat cortical cells for Neuron Count, Mundy Lab (AID 2284236; active means hit-call score of the fitted dose curve at least 0.9, where 1 is the maximum;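 further: neurons counted by imaging betaIII-tubulin and Hoechst stained cortical cells; cells exposed to compound for about 48 hours before fixation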)
How it was run: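 Read-out: neuron number by high-content imaging of betaIII-tubulin (Alexa Fluor-488) and Hoechst-labelled rat primary cortical cells.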

[7] = CCTE_Mundy_HCI_Cortical_NOG_BPCount: CCTE's Neurite Outgrowth Assay in rat cortical cells for Branch Point Count, Mundy Lab (AID 2284237);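 further: branch points counted about two days after chemical exposure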
How it was run: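 Measured 50.33 h after dosing, this morphology endpoint uses rat primary cortical cultures labelled for betaIII-tubulin. Branch points are quantified by high-content imaging, with DMSO as negative control and baseline.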

[8] = CCTE_Mundy_HCI_hNP1_Casp3_7: CCTE's Caspase-Glo 3/7 Assay in human neuroprogenitor cells for Apoptosis, Mundy Lab (AID 2284240)
How it was run: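 Neuroepithelial-lineage stem cells from WA09 embryonic cells were treated with chemicals after 40–44 h of culture. Twenty-four hours later, caspase-3/7 activation was detected luminescently after a 30 min room-temperature reagent step, with DMSO as baseline.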

[9] = CCTE_Mundy_HCI_hNP1_CellTiter: CCTE's Cell Titer-Glo 2 Assay in human neuroprogenitor cells for Viability, Mundy Lab (AID 2284241; active means hit-call score of the fitted dose curve at least 0.9, where 1 is the maximum;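 further: a hit is a drop in ATP luminescence versus DMSO meaning reduced viability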)
How it was run: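 Measures ATP content in human neural progenitors derived from WA09 embryonic cells. Read-out at 26.5 hours after dosing, with DMSO serving as the negative control and baseline.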

[10] = CCTE_Mundy_HCI_Cortical_Synap_Neur_Matur_NeuronCount: CCTE's Synaptogenesis and Neurite Maturation Assay in rat cortical cells for Neuron Count, Mundy Lab (AID 2284242; active means hit-call score of the fitted dose curve at least 0.9, where 1 is the maximum;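 further: neuron number from Hoechst nuclei and MAP2 staining by high-content imaging; hits reduce neuron count versus DMSO baseline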)
How it was run: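 Cortical cells from rat are plated, treated with AraC at DIV 5, and exposed to test chemicals with a media change at DIV 7. At DIV 12 they are fixed and immunostained (MAP2, synaptophysin), and imaged neuron counts are compared against DMSO controls.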

[11] = IUF_NPC2c_oligodendrocyte_migration_120hr: Leibniz Research Institute for Environmental Medicine (IUF) 120-hour Neural Progenitor Cell Migration Assay for Oligodendrocyte Migration (NPC2c) (AID 2284297)
How it was run: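 Read-out is the mean distance of O4-positive oligodendrocytes from the sphere core edge at 120 h, normalized to radial glia migration and fitted in the gain direction against DMSO. Spheres of primary human neural progenitors differentiated on laminin under continuous compound exposure.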

[12] = IUF_NPC2a_radial_glia_migration_120hr: Leibniz Research Institute for Environmental Medicine (IUF) 120-hour Neural Progenitor Cell Migration Assay for Radial Glia Migration (NPC2a) (AID 2284298)
How it was run: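 Readout: distance in um from sphere core edge to migration-area edge, derived from Hoechst nuclei density with a threshold-defined polynomial boundary. Spheres: hNPC, GW 16-19, 0.3 mm, on PDL/laminin; exposure 5 days; DMSO is baseline.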

[13] = IUF_NPC2b_neuronal_migration_120hr: Leibniz Research Institute for Environmental Medicine (IUF) 120-hour Neural Progenitor Cell Migration Assay for Neuron Migration (NPC2b) (AID 2284300)
How it was run: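 Read-out is mean distance from sphere edge to each TUBB3-positive neuron at 120 h, expressed relative to radial glia migration distance and to DMSO baseline. Single 0.3 mm human NPC spheres differentiated on laminin under continuous compound exposure.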

[14] = IUF_NPC3_neuronal_differentiation_120hr: Leibniz Research Institute for Environmental Medicine (IUF) 120-hour Neuronal Differentiation Assay (NPC3) (AID 2284301)
How it was run: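 Neuronal differentiation of primary human neural progenitors measured by high-content imaging: percent TUBB3+ of Hoechst+ nuclei within migrated area at 120 h, seven-point serial dilution plus solvent control, gain or loss relative to DMSO.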

[15] = IUF_NPC4_neurite_length_120hr: Leibniz Research Institute for Environmental Medicine (IUF) 120-hour Neuronal Morphology Assay for Neurite Length (NPC4) (AID 2284302)
How it was run: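 Neurons from differentiating human fetal neural progenitor spheres are scored for average neurite length after five days of compound exposure. Fitting uses DMSO as negative control.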

[16] = IUF_NPC5_oligodendrocyte_differentiation_120hr: Leibniz Research Institute for Environmental Medicine (IUF) 120-hour Oligodendrocyte Differentiation Assay (NPC5) (AID 2284304; active means hit-call score of the fitted dose curve at least 0.9, where 1 is the maximum;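 further: primary human fetal neural progenitor spheres plated to migrate and differentiate; share of O4-positive cells among Hoechst nuclei found by CNN image analysis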)
How it was run: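 Oligodendrocyte differentiation was scored after 120 h as the O4-positive share of Hoechst-stained nuclei across the neurosphere migration area, using a trained convolutional neural network on high-content fluorescence images. Human fetal neural progenitor spheres were dosed from day 0, normalised to DMSO.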

[17] = IUF_NPC4_neurite_area_120hr: Leibniz Research Institute for Environmental Medicine (IUF) 120-hour Neuronal Morphology Assay for Neurite Area (NPC4) (AID 2284305; active means hit-call score of the fitted dose curve at least 0.9, where 1 is the maximum)
How it was run: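 Endpoint at 120 h: automated imaging of TUBB3/Hoechst-stained differentiating human neural progenitor spheres, neurite area per neuron from skeletonization. DMSO solvent control, not above 0.1%, set the baseline; medium was half-replaced on day 3.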

[18] = IUF_NPC2-5_cytotoxicity_72hr: Cytotoxicity Assessment at 72 hours in the Leibniz Research Institute for Environmental Medicine (IUF) Neural Progenitor Cell Migration and Differentiation Assay for Cytotoxicity (NPC2-5) (AID 2284306; active means hit-call score of the fitted dose curve at least 0.9, where 1 is the maximum;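 further: LDH release into supernatant measured by resorufin fluorescence marking membrane damage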)
How it was run: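 Primary human neural progenitor spheres migrate and differentiate on laminin. Compound is present from the start of differentiation, with DMSO kept at or below 0.1%. At 72 h, supernatant LDH is quantified fluorometrically, with values fitted in the positive direction.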

[19] = IUF_NPC2-5_cytotoxicity_120hr: Cytotoxicity Assessment at 120 hours in the Leibniz Research Institute for Environmental Medicine (IUF) Neural Progenitor Cell Migration and Differentiation Assay (NPC2-5) (AID 2284307; active means hit-call score of the fitted dose curve at least 0.9, where 1 is the maximum;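 further: LDH released into supernatant as membrane damage marker via resorufin fluorescence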)
How it was run: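 Sphere plating starts differentiation and exposure together at day 0. Compound solution is half-replaced on day 3. At 120 h, medium supernatant is taken for an LDH membrane-integrity read based on resazurin reduction to resorufin fluorescence.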

[20] = IUF_NPC2-5_cell_number_120hr: Cell Number Assessment at 120 hours in the Leibniz Research Institute for Environmental Medicine (IUF) Neural Progenitor Cell Migration and Differentiation Assay (NPC2-5) (AID 2284308);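 further: count of Hoechst-stained nuclei in migration zone around plated human neural progenitor spheres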
How it was run: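 hNPC spheres, one per well, PDL/laminin, N2 medium, 37C, 5% CO2. Dosing day 0 → half-medium change with fresh compound day 3 → fix 120 h. Readout: Hoechst+ nuclei count, migration area; 7 concentrations plus solvent control.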

[21] = IUF_NPC2-5_viability_120hr: Viability Assessment at 120 hours in the Leibniz Research Institute for Environmental Medicine (IUF) Neural Progenitor Cell Migration and Differentiation Assay (NPC2-5) (AID 2284312)
How it was run: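 Human fetal (GW 16-19) neural progenitor spheres of 0.3 mm were plated on poly-D-lysine/laminin in N2 differentiation medium and exposed from day 0 for 120 h, with half-medium refresh at day 3. Viability was read as alamar blue resazurin-to-resorufin fluorescence against DMSO.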

[22] = CCTE_Mundy_HCI_iCellGluta_NOG_NeuriteLength: CCTE's Neurite Outgrowth Assay in iCellGluta cells for Neurite Length, Mundy Lab (AID 2284318; active means hit-call score of the fitted dose curve at least 0.9, where 1 is the maximum)
How it was run: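 Automated high-content imaging of betaIII-tubulin (Alexa Fluor-488) and Hoechst-stained cells gave neurite length, normalized to the DMSO baseline.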

[23] = IUF_NPC1_cytotoxicity_72hr: Cytotoxicity Assessment at 72 hours in the Leibniz Research Institute for Environmental Medicine (IUF) Neural Progenitor Cell Proliferation Assay (NPC1) (AID 2284332; active means hit-call score of the fitted dose curve at least 0.9, where 1 is the maximum;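 further: rising LDH signal means more cytotoxicity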)
How it was run: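 Membrane-integrity loss is scored from LDH released into the medium, detected as resorufin fluorescence, with activity fitted upward relative to baseline. Test material stays on human fetal-derived progenitor spheres for 72 h.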

[24] = CCTE_Mundy_HCI_iCellGluta_NOG_NeuronCount: CCTE's Neurite Outgrowth Assay in iCellGluta cells for Neuron Count, Mundy Lab (AID 2284340; active means hit-call score of the fitted dose curve at least 0.9, where 1 is the maximum;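 further: cells fixed about 48 h after compound addition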)
How it was run: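 Neuron count read by automated high-content imaging of Hoechst 33342 and betaIII-tubulin/Alexa Fluor-488 labelling in human iPSC glutamatergic neurons. Activity fitted relative to DMSO.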

[25] = CCTE_Mundy_HCI_iCellGluta_NOG_NeuriteCount: CCTE's Neurite Outgrowth Assay in iCellGluta cells for Neurite Count, Mundy Lab (AID 2284342; active means hit-call score of the fitted dose curve at least 0.9, where 1 is the maximum;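 further: chemical exposure about 48 hours starting 2 hours after plating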)

Measured: AC50

BrC1CC(Br)CC(Br)CC(Br)CC(Br)CC(Br)C1 (stereo not given)
inactive: [5] | [12] | [18] | [20] | [21] | [23]
active: [1] 3.23 µM | [2] 3.61 µM | [3] 3.8 µM | [4] 7.21 µM | [6] 9.27 µM | [7] 8.4 µM | [8] 4.22 µM | [9] 8.39 µM | [10] 3.43 µM | [11] 1.24 µM | [13] 3.11 µM | [14] 1.72 µM | [15] 1.04 µM | [16] 0.856 µM | [17] 1.06 µM | [19] 4.52 µM | [22] 3.77 µM | [24] 4.56 µM | [25] 4.69 µM

Source: PubChem BioAssay (EPA / NIEHS)
